HCMV inh = qHTS Assay for inhibitors of the human cytomegalovirus (HCMV) | AID 1259415, 2018 | activity change, negative = inhibition, % at 57.5 µM | HFF cells, HCMV-luciferase reporter, 72 h; hits give low values | 410,000 compounds, 4.5% hits; in the data active = activity change below about -60%; inconclusive = no clear call, values can overlap the other calls; inactive = above about -39%
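After 16 h attachment at 37C, HFF cells received test compound and HCMV-luciferase (1 PFU/cell); reporter luminescence read 72 h later, data normalized against buffer-only and known inhibitor Salinomycin.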
Shiga inhibitor = A qHTS for Small Molecule Inhibitors of Shiga Toxin. AID 2315, 2010. 290,000 compounds, 9.2% hits. inhibition, % at 38.7 µM. Vero cells, Shiga toxin protein synthesis inhibition reporter; in the data active = inhibition mostly above about 28%, no sharp cut-off; inactive = mostly below about 43%
Pf growth 96h = Primary qHTS for delayed death inhibitors of the malarial parasite plastid, 96 hour incubation; P. falciparum luciferase reporter growth, 96 h; Potency, µM (doses to about 28.7 µM), usual class: inhibitors; 320,000 compounds, 6.9% hits
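Plates of compound plus infected erythrocytes (2% hematocrit, 0.05% parasitemia final) incubate 96 hours, 37 C, 5% CO2. Detection reagent added; reduced luminescence from the parasites' luciferase reporter flags inhibition.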
Pf growth 48h = Primary qHTS for delayed death inhibitors of the malarial parasite plastid, 48 hour incubation. P. falciparum luciferase growth in erythrocytes, 48 h. Potency, µM (series often up to 28.7 µM), hits mostly inhibitors. 310,000 compounds, 5.9% hits. AID 504832, 2011
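Cell-based growth assay: transgenic P. falciparum expressing firefly luciferase, cultured in red cells within RPMI 1640 containing 0.5% w/v Albumax, 24 mM bicarbonate and gentamycin. A drop in luciferase activity indicates inhibition.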
CHX counter = Cycloheximide Counterscreen for Small Molecule Inhibitors of Shiga Toxin | 300,000 compounds, 12% hits | cell reporter, cycloheximide protein synthesis inhibition counterscreen | max response, %; in the data active = max response mostly above about 13%, no sharp cut-off; inactive = mostly below about 14%; note: read at 38.3 µM for the half of the compounds with a filed dose
Hits are given with their value; 0 = inactive; ? = inconclusive; - = no result given. An excerpt weighted towards active compounds, which were near 20% of everything screened. Unless noted, calls come from the whole dose curve; as a rule, active = well fitted inhibition curve with a large enough effect; inconclusive = small, poorly fitted or top-dose-only effect, or another doubt; inactive = no such curve, though single readings can be large or run the other way.

SMILES	HCMV inh	Shiga inhibitor	Pf growth 96h	Pf growth 48h	CHX counter
CNC(=S)N1N=C(c2ccc(C)cc2)CC1c1ccc(OC)cc1 (stereo unspecified)	0	0	0	0	0
COC(=O)C(CCSC)NC(=O)Cn1ncc2c(=O)oc3ccccc3c21 (stereo unspecified)	0	0	12µM	-	0
COc1ccc(OC)c(NS(=O)(=O)c2ccc(N3CCCC3=O)cc2)c1	-73	0	0	0	0
CCOc1cc(C(=O)Nc2ccc(C)cc2C)ccc1OCC(=O)N1CCCCC1	0	0	?	?	0
Cc1c(CNCCc2ccccc2Cl)c(C(=O)O)c(C)n1-c1ccccc1	0	0	0	?	17
COc1ccc(NS(=O)(=O)c2ccc3c(c2)CCN3C(=O)CCC(=O)O)cc1Cl	0	-	-	-	-
CC(CCCC(C)(C)O)NC(=O)c1cc(COc2ccc3ncccc3c2)on1 (stereo unspecified)	-87.5	0	0	?	0
O=C(/C=C(\O)c1ccccc1)C(=O)NNC(=O)c1ccccc1[N+](=O)[O-]	0	71	0	0	17
COc1ccc(C)cc1N(CC(=O)NC1CCCC1)C(=O)CCC(=O)Nc1nc(C)cs1	0	0	?	?	0
COc1ccc(N(CC(=O)NC2CC3CCC2C3)S(=O)(=O)c2ccc(C)c([N+](=O)[O-])c2)cc1 (stereo unspecified)	0	0	0	?	0
CC(Cc1ccccc1)N1CCCC1=O (stereo unspecified)	0	-	-	-	-
Cc1cccc(-c2oc3ccc(-c4ccc5c(c4)OCO5)cc3c2/C=C/c2ccc(N)cc2)c1	-	0	?	0	0
CCS(=O)(=O)N1CCN(c2ccc([N+](=O)[O-])c(NCC3CCCO3)c2)CC1 (stereo unspecified)	0	0	?	0	0
CC(C)SCc1nc2ccccc2[nH]1	0	0	-	0	15
CC1(C)CC(=O)C=C(NCCc2ccc(S(N)(=O)=O)cc2)C1	0	0	-	0	0
COc1ccc(NS(=O)(=O)c2cccc(NC(=O)c3ccc(Cl)nc3)c2)cc1	-89	0	?	?	0
COc1ccccc1C(=O)NC(=O)COc1ccc(Cl)cc1Cl	0	-	0	0	-
c1csc(CSc2nnc3sc4ccccc4n23)c1	0	106	0	0	32
N=c1oc2ccccc2cc1C(=O)Nc1cccc(F)c1	0	73	?	0	41
CCn1cc(C(=O)OCC(=O)Nc2cc(Cl)ccc2OC)c(=O)c2ccc(C)nc21	0	-	-	-	-
Cc1ccc(-n2ncc3c(N4CCCC(C)C4)ncnc32)c(C)c1 (stereo unspecified)	0	83	0	0	65
Cn1nnnc1Sc1ncnc2scc(-c3ccc(C(F)(F)F)cc3)c12	-99	-	?	?	-
CCOC(=O)/C(C#N)=C\c1ccc(N2CCN(C)CC2)cc1	0	0	0	0	26
O=C(Nc1ccc2nc(N3CCOCC3)sc2c1)c1ccccc1	0	-	0	?	-
CCOc1ccc(CNC(=O)C2CCN(c3nnc(C)c4c(C)n(-c5ccc(C)cc5)nc34)CC2)cc1	-74	0	?	?	0
SMILES	HCMV inh	Shiga inhibitor	Pf growth 96h	Pf growth 48h	CHX counter
O=C(NNC(=O)c1ccc(Cl)nc1)c1ccncc1	0	-	0	0	-
O=C(Nc1ccc(N2CCOCC2)nc1)c1cccs1	0	57	0	0	38
COC(=O)c1ccc(Cn2cnc3c(N)ncnc32)cc1	0	-	-	-	-
Cc1ccc(NC(=O)c2ccc(Cl)cc2Cl)cc1O	0	94.4	0	0	38.5
O=C(N/N=C/C1C(c2ccccc2)C1(Cl)Cl)c1cccc(Br)c1 (stereo unspecified)	0	0	0	0	23.4
CCCCC(=O)Nc1nnc(SCC(=O)Nc2ccc(OC)cc2)s1	0	93	0	0	41
O=C(C1CCC(Cn2c(=S)[nH]c3ccccc3c2=O)CC1)N1CCN(c2ccccn2)CC1 (stereo unspecified)	-91	0	12µM	0	0
CC1CCC2(CC1)NC(=O)N(CC(=O)NCc1ccc3c(c1)OCO3)C2=O (stereo unspecified)	?	0	0	0	0
COc1cc(OC)c(NC(=O)n2ncc3cc(Cl)ccc32)cc1Cl	0	-	-	-	-
O=C(Nc1cccc(S(=O)(=O)N2CCOCC2)c1)c1cn(-c2ccccc2)nc1-c1ccc(F)cc1	0	0	0	0	0
CC1CCN(C(C)C(=O)Nc2ccc(S(=O)(=O)N3CCCC3)cc2)CC1 (stereo unspecified)	0	-	0	?	-
COc1ccc(Cl)cc1NC(=O)CN(C)CC(=O)NC(C)c1ccccc1 (stereo unspecified)	0	0	0	10µM	0
O=C(Nc1cc(Cl)cc(Cl)c1)c1cccnc1	0	-	0	?	0

Source: PubChem
